The text below walks through data of paper PMC8384837, “Expanding the binding specificity for RNA recognition by a PUF domain”.

Experiment in all cases: yeast three-hybrid, YBZ-1, SC-Leu-His + 0.5 mM 3-AT, 4 days
Holding throughout (conditions): tags: N-Gal4 AD-HA kept; label: inside an RPR1-promoter hybrid RNA with tandem MS2 sites; ssRNA

One test concerns the target PUM1 PUF domain R7-GPR (Homo sapiens, UniProt Q14671 828-1176, S1079G;N1080P;E1083R). The method, boiled down:
(§1)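 Matching RNA elements and Pumilio-1 PUF domain libraries, randomized at the three base-contacting residues of every repeat, were co-expressed from a centromeric plasmid in strain YBZ-1 (LexA–MS2 coat fusion, HIS3 reporter). The repeat regions were PCR-amplified and Illumina-sequenced from cells grown four days on SC-Leu (input) or SC-Leu-His + 0.5 mM 3-AT (selection). The interaction score is the log change in variant frequency from input to selection. It is computed in log2, with a pseudocount of 1 for absent variants.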

The target of a further test is PUM1 PUF domain R7-RRT (Homo sapiens, UniProt Q14671 828-1176, S1079R;N1080R;E1083T). The gist of the method:
as §1

Another test has as its target PUM1 PUF domain R7-QRR (Homo sapiens, UniProt Q14671 828-1176, S1079Q;N1080R;E1083R). The method, boiled down: as §1
The target of another test is PUM1 PUF domain R7-RPV (Homo sapiens, UniProt Q14671 828-1176, S1079R;N1080P;E1083V). The gist of the method:
as §1

Another test addresses PUM1 PUF domain R1-NFV (Homo sapiens, UniProt Q14671 828-1176, S863N;R864F;Q867V). The gist of the method:
as §1

The target of the next test is PUM1 PUF domain R1-AWR (Homo sapiens, UniProt Q14671 828-1176, S863A;R864W;Q867R). The method, boiled down:
as §1

The target in another test is PUM1 PUF domain R5-RSG (Homo sapiens, UniProt Q14671 828-1176, C1007R;R1008S;Q1011G). The method, boiled down:
as §1

A further test has as its target PUM1 PUF domain R8-RFS (Homo sapiens, UniProt Q14671 828-1176, N1122R;Y1123F;Q1126S). The method, boiled down:
as §1

For another test, the target named is PUM1 PUF domain R3-TRS (Homo sapiens, UniProt Q14671 828-1176, C935T;Q939S). The method, boiled down: as §1
PUM1 PUF domain R3-TRS, sequence (Q14671 828-1176 C935T/Q939S): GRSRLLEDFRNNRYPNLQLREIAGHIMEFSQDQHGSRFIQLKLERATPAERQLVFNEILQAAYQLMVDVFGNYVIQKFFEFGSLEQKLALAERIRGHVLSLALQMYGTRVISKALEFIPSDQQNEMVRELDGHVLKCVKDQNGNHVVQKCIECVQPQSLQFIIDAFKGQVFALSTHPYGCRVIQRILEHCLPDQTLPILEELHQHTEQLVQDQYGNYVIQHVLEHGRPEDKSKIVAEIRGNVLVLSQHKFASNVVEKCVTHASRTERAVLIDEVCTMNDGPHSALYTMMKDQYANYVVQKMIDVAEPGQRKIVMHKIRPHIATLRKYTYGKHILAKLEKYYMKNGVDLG
In the next test the target is PUM1 PUF domain R3-MWP (Homo sapiens, UniProt Q14671 828-1176, C935M;R936W;Q939P). The gist of the method:
as §1

Another test addresses PUM1 PUF domain R3-LYL (Homo sapiens, UniProt Q14671 828-1176, C935L;R936Y;Q939L). The method, boiled down:
as §1

A further test concerns the target T1, PUM1 PUF domain R6-QYG (Homo sapiens, UniProt Q14671 828-1176, N1043Q;Q1047G).
T1 sequence: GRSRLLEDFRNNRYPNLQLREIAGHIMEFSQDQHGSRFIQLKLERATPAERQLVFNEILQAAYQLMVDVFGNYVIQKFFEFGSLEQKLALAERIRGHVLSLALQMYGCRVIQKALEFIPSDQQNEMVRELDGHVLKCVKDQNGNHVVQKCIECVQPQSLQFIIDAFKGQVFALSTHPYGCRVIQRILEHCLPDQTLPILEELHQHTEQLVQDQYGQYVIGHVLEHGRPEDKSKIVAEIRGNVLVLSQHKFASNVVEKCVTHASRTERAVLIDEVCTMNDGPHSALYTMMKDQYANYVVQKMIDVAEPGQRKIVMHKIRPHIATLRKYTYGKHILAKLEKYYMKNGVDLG
The method, boiled down: as §1

Another test deals with PUM1 PUF domain R4-ACS (Homo sapiens, UniProt Q14671 828-1176, N971A;H972C;Q975S). The method, boiled down: as §1
PUM1 PUF domain R4-ACS, sequence (Q14671 828-1176 N971A/H972C/Q975S): as the sequence (Q14671 828-1176 C935T/Q939S) above, with T108C, S112Q, N144A, H145C, Q148S counted along it
The target of a further test is PUM1 PUF domain R4-GFP (Homo sapiens, UniProt Q14671 828-1176, N971G;H972F;Q975P). The gist of the method: as §1
PUM1 PUF domain R4-GFP, sequence (Q14671 828-1176 N971G/H972F/Q975P): as the sequence (Q14671 828-1176 C935T/Q939S) above, with T108C, S112Q, N144G, H145F, Q148P counted along it
The next test addresses PUM1 PUF domain R3-PHQ (Homo sapiens, UniProt Q14671 828-1176, C935P;R936H). The gist of the method:
as §1

The target of another test is PUM1 PUF domain R8-PWW (Homo sapiens, UniProt Q14671 828-1176, N1122P;Y1123W;Q1126W). The method, boiled down: as §1
PUM1 PUF domain R8-PWW, sequence (Q14671 828-1176 N1122P/Y1123W/Q1126W): as the sequence (Q14671 828-1176 C935T/Q939S) above, with T108C, S112Q, N295P, Y296W, Q299W counted along it
Another test concerns the target PUM1 PUF domain R3-IFL (Homo sapiens, UniProt Q14671 828-1176, C935I;R936F;Q939L). The gist of the method:
as §1

The target of a further test is PUM1 PUF domain R3-KSD (Homo sapiens, UniProt Q14671 828-1176, C935K;R936S;Q939D). The gist of the method: as §1
In a further test the target is PUM1 PUF domain R3-RSQ (Homo sapiens, UniProt Q14671 828-1176, C935R;R936S). The method, boiled down:
as §1

A further test has as its target PUM1 PUF domain R4-ERQ (Homo sapiens, UniProt Q14671 828-1176, N971E;H972R). The method, boiled down:
as §1

PUM1 PUF domain R3-LYL, sequence (Q14671 828-1176 C935L/R936Y/Q939L): as the sequence (Q14671 828-1176 C935T/Q939S) above, with T108L, R109Y, S112L counted along it
PUM1 PUF domain R7-RPV, sequence (Q14671 828-1176 S1079R/N1080P/E1083V): as the sequence (Q14671 828-1176 C935T/Q939S) above, with T108C, S112Q, S252R, N253P, E256V counted along it
PUM1 PUF domain R3-MWP, sequence (Q14671 828-1176 C935M/R936W/Q939P): as the sequence (Q14671 828-1176 C935T/Q939S) above, with T108M, R109W, S112P counted along it
PUM1 PUF domain R3-RSQ, sequence (Q14671 828-1176 C935R/R936S): as the sequence (Q14671 828-1176 C935T/Q939S) above, with T108R, R109S, S112Q counted along it
PUM1 PUF domain R4-ERQ, sequence (Q14671 828-1176 N971E/H972R): as the sequence (Q14671 828-1176 C935T/Q939S) above, with T108C, S112Q, N144E, H145R counted along it
PUM1 PUF domain R3-PHQ, sequence (Q14671 828-1176 C935P/R936H): as the sequence (Q14671 828-1176 C935T/Q939S) above, with T108P, R109H, S112Q counted along it

Regarding “GGCUAGAACUAGUGGAUCCCCCGGCGCCCGGCGGCUCGAGCCCGGGUAAGUCUAAAUAGUCUGCAUGCCGCCGGGCGCCAUGCCUGCAGGUCGACUCUAGAAAACAUG”, the binding signal with PUM1 PUF domain R7-GPR was 3.96 log2 enrichment (interaction score); with PUM1 PUF domain R7-RRT, 4.42 log2 enrichment (interaction score); with PUM1 PUF domain R7-QRR, 3.77 log2 enrichment (interaction score); with PUM1 PUF domain R7-RPV, 1.08 log2 enrichment (interaction score).
As to “GGCUAGAACUAGUGGAUCCCCCGGCGCCCGGCGGCUCGAGCCCGGGUAAGUGUAAAUUGUCUGCAUGCCGCCGGGCGCCAUGCCUGCAGGUCGACUCUAGAAAACAUG”, the binding signal with PUM1 PUF domain R1-NFV is 5.68 log2 enrichment (interaction score); in the test with PUM1 PUF domain R1-AWR, 1.06 log2 enrichment (interaction score).
With “GGCUAGAACUAGUGGAUCCCCCGGCGCCCGGCGGCUCGAGCCCGGGUAAGUGUUAAUAGUCUGCAUGCCGCCGGGCGCCAUGCCUGCAGGUCGACUCUAGAAAACAUG”, the binding signal with PUM1 PUF domain R5-RSG is 2.84 log2 enrichment (interaction score).
Turning to “GGCUAGAACUAGUGGAUCCCCCGGCGCCCGGCGGCUCGAGCCCGGGUAAGCGUAAAUAGUCUGCAUGCCGCCGGGCGCCAUGCCUGCAGGUCGACUCUAGAAAACAUG”, in the test with PUM1 PUF domain R8-RFS, the binding signal is 5.73 log2 enrichment (interaction score).
For “GGCUAGAACUAGUGGAUCCCCCGGCGCCCGGCGGCUCGAGCCCGGGUAAGUGUAAGUAGUCUGCAUGCCGCCGGGCGCCAUGCCUGCAGGUCGACUCUAGAAAACAUG”, the results for the binding signal with PUM1 PUF domain R3-TRS, in the test with PUM1 PUF domain R3-MWP and in the test with PUM1 PUF domain R3-LYL were 1.93 log2 enrichment (interaction score), 5.07 log2 enrichment (interaction score) and 4.81 log2 enrichment (interaction score), respectively.
Take “GGCUAGAACUAGUGGAUCCCCCGGCGCCCGGCGGCUCGAGCCCGGGUAAGUGUAAAUCGUCUGCAUGCCGCCGGGCGCCAUGCCUGCAGGUCGACUCUAGAAAACAUG”: the binding signal with PUM1 PUF domain R1-AWR is 4.26 log2 enrichment (interaction score).
Take “GGCUAGAACUAGUGGAUCCCCCGGCGCCCGGCGGCUCGAGCCCGGGUAAGUGUAAAUAGUCUGCAUGCCGCCGGGCGCCAUGCCUGCAGGUCGACUCUAGAAAACAUG”: the binding signal with PUM1 PUF domain R8-RFS was 6.27 log2 enrichment (interaction score); in the test with PUM1 PUF domain R6-QYG it was 3.17 log2 enrichment (interaction score); in the test with PUM1 PUF domain R4-ACS, 2.98 log2 enrichment (interaction score); with PUM1 PUF domain R4-GFP, 4.75 log2 enrichment (interaction score); with PUM1 PUF domain R3-TRS, 4.62 log2 enrichment (interaction score); in the test with PUM1 PUF domain R3-PHQ, 4.19 log2 enrichment (interaction score). For the same sequence, the binding signal is 3.57 log2 enrichment (interaction score) in the test with PUM1 PUF domain R8-PWW and 4.43 log2 enrichment (interaction score) with PUM1 PUF domain R3-LYL.
As to “GGCUAGAACUAGUGGAUCCCCCGGCGCCCGGCGGCUCGAGCCCGGGUAAGUGUAAUUAGUCUGCAUGCCGCCGGGCGCCAUGCCUGCAGGUCGACUCUAGAAAACAUG”, the binding signal with PUM1 PUF domain R3-IFL was 3.79 log2 enrichment (interaction score); with PUM1 PUF domain R3-KSD, 2.88 log2 enrichment (interaction score); in the test with PUM1 PUF domain R3-RSQ, 4.22 log2 enrichment (interaction score); with PUM1 PUF domain R3-TRS it was 1.31 log2 enrichment (interaction score); in the test with PUM1 PUF domain R3-MWP it was 3.31 log2 enrichment (interaction score); with PUM1 PUF domain R3-LYL it was 3.45 log2 enrichment (interaction score).
As for “GGCUAGAACUAGUGGAUCCCCCGGCGCCCGGCGGCUCGAGCCCGGGUAAGUGUACAUAGUCUGCAUGCCGCCGGGCGCCAUGCCUGCAGGUCGACUCUAGAAAACAUG”, the binding signal in the test with PUM1 PUF domain R4-ACS is 1.22 log2 enrichment (interaction score); with PUM1 PUF domain R4-ERQ it was 2.62 log2 enrichment (interaction score); with PUM1 PUF domain R4-GFP, 5.41 log2 enrichment (interaction score).
For the sequence “GGCUAGAACUAGUGGAUCCCCCGGCGCCCGGCGGCUCGAGCCCGGGUAAGUGUAUAUAGUCUGCAUGCCGCCGGGCGCCAUGCCUGCAGGUCGACUCUAGAAAACAUG”, the binding signal was 1.22 log2 enrichment (interaction score) with PUM1 PUF domain R4-ACS and 5.97 log2 enrichment (interaction score) in the test with PUM1 PUF domain R4-GFP.
Consider “GGCUAGAACUAGUGGAUCCCCCGGCGCCCGGCGGCUCGAGCCCGGGUAAGUGUCAAUAGUCUGCAUGCCGCCGGGCGCCAUGCCUGCAGGUCGACUCUAGAAAACAUG”, for which the binding signal with PUM1 PUF domain R5-RSG was 3.08 log2 enrichment (interaction score).
“GGCUAGAACUAGUGGAUCCCCCGGCGCCCGGCGGCUCGAGCCCGGGUAAGUUUAAAUAGUCUGCAUGCCGCCGGGCGCCAUGCCUGCAGGUCGACUCUAGAAAACAUG”: the results for the binding signal with PUM1 PUF domain R7-RRT and with PUM1 PUF domain R7-RPV were 4.83 log2 enrichment (interaction score) and 3.09 log2 enrichment (interaction score), respectively.
